The record followed here is PubChem BioAssay (EPA / NIEHS).

Molecules are shown by their SMILES. Records with an inconclusive call do not appear. The source made the active and inactive calls. Rule for the calls, unless noted: active = hit-call score of the fitted dose curve at least 0.9, where 1 is the maximum; inconclusive = response in the unintended direction; inactive = score below 0.9.

In test [1] the target is Cellular tumor antigen p53 (Homo sapiens) (UniProt P04637). Nature of the test: TOX21_p53_BLA_p2_ratio: Tox21 HCT-116 p53 Agonism Beta-lactamase Assay, Ratio, Phase 2 (AID 2283592). In outline: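 DMSO-normalized, positive-direction endpoint derived from the 460 nm/530 nm FRET ratio in HCT116 p53 beta-lactamase reporter cells exposed 16 h at 37C and loaded with CCF4-AM for 2 h.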

For test [2] the target is unchanged. Put plainly: TOX21_p53_BLA_p3_ratio: Tox21 HCT-116 p53 Agonism Beta-lactamase Assay, Ratio, Phase 3 (AID 2283596). In a few lines: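 Cells were seeded at 4000/well, rested 5 h at 37C, then dosed with DMSO compound solutions (217-fold dilution) for 16 h. CCF4-AM substrate was loaded for 2 h at room temperature, and the 460/530 nm emission ratio was fitted for gain of signal versus DMSO.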

Test [3] is described as follows: TOX21_p53_BLA_p4_viability: Viability Assessment in the Tox21 HCT-116 p53 Agonism Beta-lactamase Assay, Phase 4 (AID 2283597).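 Note: hits lower the luminescence signal meaning cytotoxicity.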 In a few lines: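 In this multiplexed secondary endpoint, HCT116 cells (4000 per well, compound at 5 h, 16 h treatment) received CellTiter-Glo after the beta-lactamase read. Luminescence after 30 min RT reflects ATP, and falling signal marks cytotoxicity.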

The target in test [4] is Cellular tumor antigen p53 (Homo sapiens) (UniProt P04637). Put plainly: TOX21_p53_BLA_p4_ratio: Tox21 HCT-116 p53 Agonism Beta-lactamase Assay, Ratio, Phase 4 (AID 2283601). In outline:
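HCT116 cells carrying an inducible beta-lactamase reporter were plated at 4000 cells/well, rested 5 h, then exposed to compounds in DMSO (217-fold dilution) for 16 h at 37C. CCF4-AM substrate was loaded 2 h at room temperature; 460/530 nm emission ratio scored gain-of-signal versus DMSO.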

For test [5] the target is unchanged. Put plainly: TOX21_p53_BLA_p5_ratio: Tox21 HCT-116 p53 Agonism Beta-lactamase Assay, Ratio, Phase 5 (AID 2283599). In outline: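 HCT-116 cells carrying a p53-inducible beta-lactamase reporter were seeded at 4000 cells/well and dosed after 5 h with compound in DMSO (217-fold dilution). After 16 h at 37C, CCF4-AM substrate was added for 2 h, and the 460/530 nm emission ratio was scored as gain-of-signal versus DMSO.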

Test [6] in a line: TOX21_p53_BLA_p5_viability: Viability Assessment in the Tox21 HCT-116 p53 Agonism Beta-lactamase Assay, Phase 5 (AID 2283600). In a few lines: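 Here cell health was gauged by ATP levels in wells holding 4000 cells, each treated 16 h with DMSO-delivered compounds at 217-fold dilution; reduced luminescence marked toxicity.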
Test [7] is described as follows: CCTE_Harrill_HTTr_Viability_MCF7: CCTE's 6-hour Cell Viability Assessment for the High-Throughput Transcriptomics (HTTr) Platform, in MCF-7 cells cultured in DMEM + 10% fetal bovine serum, Harrill Lab (AID 2284010; active = hit-call score of the fitted dose curve at least 0.9, where 1 is the maximum; inactive = score below 0.9). In a few lines:
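Eight-point concentration series, six-hour exposure. Propidium iodide exclusion imaged to assess membrane integrity as a cytotoxicity readout; bidirectional fitting was done with DMSO as negative control and activity baseline.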

Test [8] can be described thus: CCTE_Harrill_HTTr_Apoptosis_MCF7: CCTE's 6-hour Apoptosis Assessment for the High-Throughput Transcriptomics (HTTr) Platform, in MCF-7 cells cultured in DMEM + 10% fetal bovine serum, Harrill Lab (AID 2284011; active = hit-call score of the fitted dose curve at least 0.9, where 1 is the maximum; inactive = score below 0.9). In outline: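 Apoptosis in MCF-7 cells grown in DMEM with 10% fetal bovine serum was scored after a six hour exposure by high content imaging of caspase-3/7 activation (CellEvent Caspase 3/7 Green), with DMSO serving as negative control and baseline.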

Test [9] can be described thus: UKN5_HCS_SBAD2_neurite_outgrowth: University of Konstanz (UKN) Leist Lab Neurite Outgrowth Assay in human iPSC-derived immature Dorsal Root Ganglia Neurons (UKN5) (AID 2284070; active = hit-call score of the fitted dose curve at least 0.9, where 1 is the maximum; inactive = score below 0.9). Conditions: actives raise or lower the signal. In outline:
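Neurite outgrowth is quantified as calcein-AM-labelled neurite area in human iPSC-derived peripheral neurons treated for 24 h, starting 1 h after plating in medium with CHIR99021 (1.5 uM), SU5402 (5 uM) and DAPT (5 uM).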

The nature of test [10]: UKN2_HCS_IMR90_neural_migration: University of Konstanz (UKN) Leist Lab Neural Crest Cell Migration Assay in human induced IMR90 Pluripotent Stem Cells (UKN2) (AID 2284204; active = hit-call score of the fitted dose curve at least 0.9, where 1 is the maximum; inactive = score below 0.9). To be noted: actives raise or lower the signal. In outline:
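Using a 96-well stopper format with PLO/laminin/fibronectin coating, neural crest cells from iPSC migrate in cytokine-supplemented N2-S medium; after 24 h, chemicals are applied for a further 24 h, then cells are imaged after dye staining.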

Test [11] can be described thus: UKN4_HCS_LUHMES_cell_viability: Viability Assessment in the University of Konstanz (UKN) Leist Lab Neurite Outgrowth Assay in human LUHMES cells (UKN4) (AID 2284232; active = hit-call score of the fitted dose curve at least 0.9, where 1 is the maximum; inactive = score below 0.9). In a few lines:
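Measured in replated, 2-day-differentiated LUHMES cells treated 24 h; stained 30 min with H-33342 and calcein-AM before high-content imaging.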

Test [12] can be described thus: UKN2_HCS_IMR90_cell_viability: Viability Assessment in the University of Konstanz (UKN) Leist Lab Neural Crest Cell Migration Assay in human induced IMR90 Pluripotent Stem Cells (UKN2) (AID 2284233; active = hit-call score of the fitted dose curve at least 0.9, where 1 is the maximum; inactive = score below 0.9;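 note: viability of neural crest cells differentiated from IMR90 iPSC measured by calcein-AM fluorescence imaging; cells exposed to compound for 24 h after a 24 h migration phase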). In outline: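 cMINC format, iPSC-derived neural crest (IMR90); 24 h migration (EGF/FGF, N2-S), then 24 h toxicant. Calcein-AM/H-33342 stain 30 min; fluorescence intensity by HCS; DMSO-normalised, bidirectional fitting.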

Cellular tumor antigen p53 (Homo sapiens), sequence (P04637 whole entry, looked up): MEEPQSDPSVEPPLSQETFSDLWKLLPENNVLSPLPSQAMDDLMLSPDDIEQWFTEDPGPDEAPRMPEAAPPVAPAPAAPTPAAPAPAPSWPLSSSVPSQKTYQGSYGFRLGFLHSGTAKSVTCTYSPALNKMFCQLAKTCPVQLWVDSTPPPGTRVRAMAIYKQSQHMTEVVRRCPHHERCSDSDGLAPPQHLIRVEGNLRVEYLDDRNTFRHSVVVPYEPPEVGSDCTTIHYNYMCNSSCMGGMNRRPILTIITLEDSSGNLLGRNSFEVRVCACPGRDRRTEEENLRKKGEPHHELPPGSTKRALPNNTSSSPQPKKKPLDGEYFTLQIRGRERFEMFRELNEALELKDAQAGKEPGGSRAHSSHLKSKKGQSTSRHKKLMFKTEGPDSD

For `C[C@H]1CNCCc2ccc(Cl)cc21`, the result in test [1], in test [2], in [3] and in test [4] was inactive.

In the case of `CN1CCc2cc3c(cc2C1O)OCO3` (stereo unspecified), the AC50 in test [1] was 46.3 µM (active); in [2] it was 61.2 µM (active); in [5], 46.3 µM (active); in test [4] it was 46.3 µM (active). The result in [6] was inactive.

`CSSC`: the outcome in test [1], in test [2] and in test [6] was inactive.

As to `BrC(Br)Br`, the outcome in [1], in test [2], in test [5], in test [4], in test [7] and in test [8] was inactive.

On to `Cc1ncc(CNC(=O)N(CCCl)N=O)c(N)n1`, for which the result in test [1], in test [2], in [5] and in [4] was inactive.

`CCCCCCCCn1cc[n+](C)c1`: the AC50 in test [1] is 9.49 µM (active) [middle of 4 runs]; in test [2] it was 14.7 µM (active) [middle of 4 runs]. Also, the outcome in [5] was inactive.

Consider `CNC(C)Cc1ccc2c(c1)OCO2` (stereo unspecified), for which the outcome in test [1], in test [2], in test [5], in [9], in test [10] and in test [11] was inactive. In test [12], the result was inactive.

Take `N#C/C=C/C#N`: the result in [1] and in test [5] was inactive. For the same compound, the AC50 in [2] is 93.4 µM (active).

As to `COc1ccc(C(CN(C)C)C2(O)CCCCC2)cc1` (stereo unspecified), the outcome in test [1], in test [2], in test [5], in test [6] and in test [4] was inactive.

With `CN1c2ccccc2C(NCCCCCCC(=O)O)c2ccc(Cl)cc2S1(=O)=O` (stereo unspecified), the result in test [1], in test [2], in [5] and in test [4] was inactive.

As for `COc1ccc(C(=O)c2c(C)n(CCN3CCOCC3)c3ccccc23)cc1`, the result in test [1], in test [2], in test [5] and in test [4] was inactive.

In the case of `O=Cc1ccc(Cl)cc1Cl`, the result in [1], in test [2], in test [5], in test [6] and in test [4] was inactive.

For the compound `CCCN1CCC[C@H](c2cccc(O)c2)C1`, the outcome in test [1], in test [2], in test [5] and in [4] was inactive.

Take `CC(NC(C)(C)C)C(=O)c1cccc(Cl)c1` (stereo unspecified): the outcome in [1], in [2], in [5] and in test [4] was inactive.

Usually AC50 stands for the concentration at which the activity in the assay is half-maximal.
